Test in all cases: DAPPL (digital affinity profiling via proximity ligation, sequencing); 10 mM Tris-HCl pH 7.5, 50 mM NaCl, 1 mM DTT, 4% glycerol, room temperature, 30 min; GST-TFs on glutathione beads, 16-mer random dsDNA library, 0.1% formaldehyde crosslink after washing; high values mean tight binding
Assay [1] concerns the target T1, FEV (Homo sapiens, UniProt Q99581 1-238).
T1 sequence: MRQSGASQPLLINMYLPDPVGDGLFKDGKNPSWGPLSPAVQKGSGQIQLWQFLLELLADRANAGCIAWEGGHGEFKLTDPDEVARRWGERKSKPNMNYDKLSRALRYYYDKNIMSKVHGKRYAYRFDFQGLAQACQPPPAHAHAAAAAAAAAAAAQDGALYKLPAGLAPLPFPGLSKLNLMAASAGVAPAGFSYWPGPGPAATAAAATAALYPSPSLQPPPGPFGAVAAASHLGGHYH
Particulars: protein: recombinant; tags: N-terminal GST; dsDNA, one strand shown. In outline: (§1)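 Binding signal is each hexamer's read frequency for a factor divided by its frequency in the tag-only sample. The factors were GST-fused human transcription factors from yeast, captured on glutathione beads, DNA-barcoded and pooled with that sample. Pools were incubated with 200 nmole of a random double-stranded 16-mer DNA library in Tris/NaCl/DTT/glycerol buffer at room temperature for 30 min, then washed, crosslinked with 0.1% formaldehyde, proximity-ligated with BsaI/T4 ligase (1 h, 37 °C), PCR-amplified and sequenced on an Illumina NextSeq500.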

In assay [2] the target is ETV5 (Homo sapiens, UniProt P41161 1-510). Particulars: protein: recombinant; tags: N-terminal GST; dsDNA, one strand shown. In outline: as §1
Assay [3] has as its target HSF1 (Homo sapiens, UniProt Q00613 1-529). The conditions noted are these: protein: recombinant; tags: N-terminal GST; chain copies: 3; dsDNA, one strand shown. In outline:
as §1

In assay [4] the target is T2, SPIC (Homo sapiens, UniProt Q8N5J4 1-248).
T2 sequence: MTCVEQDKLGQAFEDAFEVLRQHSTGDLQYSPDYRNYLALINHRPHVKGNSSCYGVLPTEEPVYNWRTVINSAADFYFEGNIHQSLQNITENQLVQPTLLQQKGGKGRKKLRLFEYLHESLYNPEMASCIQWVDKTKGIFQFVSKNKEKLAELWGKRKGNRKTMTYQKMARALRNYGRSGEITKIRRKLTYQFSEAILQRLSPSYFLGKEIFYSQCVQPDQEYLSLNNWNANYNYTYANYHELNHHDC
Particulars: protein: recombinant; tags: N-terminal GST; dsDNA, one strand shown. A digest of the protocol: as §1

Assay [5] deals with ELF4 (Homo sapiens, UniProt Q99607 1-663). The conditions noted are these: protein: recombinant; tags: N-terminal GST; dsDNA, one strand shown. A digest of the protocol: as §1
In assay [6] the target is T3, ELK4 (Homo sapiens, UniProt P28324-2 1-405).
T3 sequence: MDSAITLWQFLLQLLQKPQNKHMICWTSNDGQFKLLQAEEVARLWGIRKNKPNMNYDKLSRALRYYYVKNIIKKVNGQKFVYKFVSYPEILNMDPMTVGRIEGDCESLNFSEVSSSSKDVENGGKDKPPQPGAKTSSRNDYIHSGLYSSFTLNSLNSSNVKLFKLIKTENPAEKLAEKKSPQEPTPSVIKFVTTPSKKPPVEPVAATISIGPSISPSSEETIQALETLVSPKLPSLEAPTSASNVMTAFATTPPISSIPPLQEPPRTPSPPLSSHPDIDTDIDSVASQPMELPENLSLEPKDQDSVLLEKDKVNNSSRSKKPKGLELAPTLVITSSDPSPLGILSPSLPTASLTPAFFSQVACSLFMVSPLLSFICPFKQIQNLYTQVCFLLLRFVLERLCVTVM
Particulars: protein: recombinant; tags: N-terminal GST; dsDNA, one strand shown. In outline: as §1

Assay [7] concerns the target T4, ETV2 (Homo sapiens, UniProt O00321 1-342).
T4 sequence: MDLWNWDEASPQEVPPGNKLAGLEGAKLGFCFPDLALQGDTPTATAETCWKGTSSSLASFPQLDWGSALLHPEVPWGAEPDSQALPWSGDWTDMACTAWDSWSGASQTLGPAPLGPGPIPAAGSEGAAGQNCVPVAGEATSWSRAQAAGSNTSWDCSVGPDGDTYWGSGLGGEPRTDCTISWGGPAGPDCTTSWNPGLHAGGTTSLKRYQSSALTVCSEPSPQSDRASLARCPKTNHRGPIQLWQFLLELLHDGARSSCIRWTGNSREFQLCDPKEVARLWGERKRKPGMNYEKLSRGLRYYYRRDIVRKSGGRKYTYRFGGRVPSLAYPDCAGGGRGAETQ
The conditions noted are these: protein: recombinant; tags: N-terminal GST; dsDNA, one strand shown. A digest of the protocol:
as §1

Assay [8] has as its target T5, ELF3 (Homo sapiens, UniProt P78545 1-371).
T5 sequence: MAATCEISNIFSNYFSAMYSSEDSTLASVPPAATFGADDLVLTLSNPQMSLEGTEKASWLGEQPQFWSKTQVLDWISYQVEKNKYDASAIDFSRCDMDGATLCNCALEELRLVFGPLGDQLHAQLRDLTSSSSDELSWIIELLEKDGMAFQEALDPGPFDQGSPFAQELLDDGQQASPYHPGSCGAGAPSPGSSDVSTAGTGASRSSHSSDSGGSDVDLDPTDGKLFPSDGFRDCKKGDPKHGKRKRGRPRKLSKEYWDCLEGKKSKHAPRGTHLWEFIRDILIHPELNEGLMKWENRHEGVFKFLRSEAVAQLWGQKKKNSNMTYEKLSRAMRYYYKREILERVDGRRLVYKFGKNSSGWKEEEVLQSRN
Particulars: protein: recombinant; tags: N-terminal GST; dsDNA, one strand shown. In outline:
as §1

In assay [9] the target is CRX (Homo sapiens, UniProt O43186 1-299). The conditions noted are these: protein: recombinant; tags: N-terminal GST; dsDNA, one strand shown. In outline: as §1
Assay [10] deals with ETV1 (Homo sapiens, UniProt P50549 1-477). Particulars: protein: recombinant; tags: N-terminal GST; dsDNA, one strand shown. A digest of the protocol:
as §1

The target in assay [11] is T6, ERF (Homo sapiens, UniProt P50548 1-548).
T6 sequence: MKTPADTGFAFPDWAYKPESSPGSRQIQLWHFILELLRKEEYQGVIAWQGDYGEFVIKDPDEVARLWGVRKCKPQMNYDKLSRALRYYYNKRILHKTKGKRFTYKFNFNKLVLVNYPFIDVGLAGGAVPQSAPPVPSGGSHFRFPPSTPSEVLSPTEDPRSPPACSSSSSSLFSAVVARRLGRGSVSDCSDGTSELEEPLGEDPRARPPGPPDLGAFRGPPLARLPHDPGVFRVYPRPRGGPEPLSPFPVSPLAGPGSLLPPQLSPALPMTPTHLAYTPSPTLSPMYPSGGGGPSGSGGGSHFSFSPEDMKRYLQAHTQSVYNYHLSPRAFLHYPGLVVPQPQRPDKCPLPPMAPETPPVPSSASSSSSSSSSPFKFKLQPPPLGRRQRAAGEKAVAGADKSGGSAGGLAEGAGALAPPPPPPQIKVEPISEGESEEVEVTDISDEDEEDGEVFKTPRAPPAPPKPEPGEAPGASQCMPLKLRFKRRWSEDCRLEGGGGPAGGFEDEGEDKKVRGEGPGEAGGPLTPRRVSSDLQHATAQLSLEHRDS
The conditions noted are these: protein: recombinant; tags: N-terminal GST; dsDNA, one strand shown. A digest of the protocol: as §1

Assay [12] addresses T7, ETV3L (Homo sapiens, UniProt Q6ZN32 1-361).
T7 sequence: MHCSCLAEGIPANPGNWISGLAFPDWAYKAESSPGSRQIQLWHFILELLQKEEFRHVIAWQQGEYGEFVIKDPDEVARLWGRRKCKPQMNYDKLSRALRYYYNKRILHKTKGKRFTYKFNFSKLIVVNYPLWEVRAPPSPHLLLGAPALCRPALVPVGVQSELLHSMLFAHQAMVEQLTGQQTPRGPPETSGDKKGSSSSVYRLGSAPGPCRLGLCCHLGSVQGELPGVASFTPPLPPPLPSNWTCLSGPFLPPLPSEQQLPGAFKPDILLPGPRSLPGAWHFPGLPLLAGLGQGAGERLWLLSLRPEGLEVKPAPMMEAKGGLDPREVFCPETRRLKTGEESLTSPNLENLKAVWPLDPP
The conditions noted are these: protein: recombinant; tags: N-terminal GST; dsDNA, one strand shown. In outline: as §1

Assay [13] deals with T8, ETS2 (Homo sapiens, UniProt P15036 1-469).
T8 sequence: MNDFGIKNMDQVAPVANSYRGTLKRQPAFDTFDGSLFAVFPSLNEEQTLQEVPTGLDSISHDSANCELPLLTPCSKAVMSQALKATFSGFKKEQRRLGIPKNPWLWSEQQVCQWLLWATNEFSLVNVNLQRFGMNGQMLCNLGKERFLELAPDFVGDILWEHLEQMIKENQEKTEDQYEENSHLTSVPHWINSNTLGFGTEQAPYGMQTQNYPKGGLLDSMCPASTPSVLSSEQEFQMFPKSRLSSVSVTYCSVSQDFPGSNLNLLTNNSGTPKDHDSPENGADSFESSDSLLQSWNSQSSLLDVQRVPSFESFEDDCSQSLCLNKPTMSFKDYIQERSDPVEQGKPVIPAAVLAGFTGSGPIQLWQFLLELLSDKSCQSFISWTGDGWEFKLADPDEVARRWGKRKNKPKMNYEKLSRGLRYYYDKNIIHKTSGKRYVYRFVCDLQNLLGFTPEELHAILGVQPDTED
The conditions noted are these: protein: recombinant; tags: N-terminal GST; dsDNA, one strand shown. A digest of the protocol: as §1

In assay [14] the target is T9, SPDEF (Homo sapiens, UniProt O95238 1-335).
T9 sequence: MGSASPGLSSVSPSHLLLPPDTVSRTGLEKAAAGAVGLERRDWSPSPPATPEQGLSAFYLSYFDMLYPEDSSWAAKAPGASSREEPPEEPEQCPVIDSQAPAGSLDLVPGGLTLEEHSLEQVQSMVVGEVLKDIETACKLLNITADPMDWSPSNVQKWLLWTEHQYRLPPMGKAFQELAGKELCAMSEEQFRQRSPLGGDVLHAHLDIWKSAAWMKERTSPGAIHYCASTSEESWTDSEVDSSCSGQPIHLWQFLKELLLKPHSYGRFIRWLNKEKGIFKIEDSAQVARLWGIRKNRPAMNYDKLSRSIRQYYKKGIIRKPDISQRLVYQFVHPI
Particulars: protein: recombinant; tags: N-terminal GST; dsDNA, one strand shown. A digest of the protocol:
as §1

Assay [15] has as its target T10, ETV7 (Homo sapiens, UniProt Q9Y603 1-341).
T10 sequence: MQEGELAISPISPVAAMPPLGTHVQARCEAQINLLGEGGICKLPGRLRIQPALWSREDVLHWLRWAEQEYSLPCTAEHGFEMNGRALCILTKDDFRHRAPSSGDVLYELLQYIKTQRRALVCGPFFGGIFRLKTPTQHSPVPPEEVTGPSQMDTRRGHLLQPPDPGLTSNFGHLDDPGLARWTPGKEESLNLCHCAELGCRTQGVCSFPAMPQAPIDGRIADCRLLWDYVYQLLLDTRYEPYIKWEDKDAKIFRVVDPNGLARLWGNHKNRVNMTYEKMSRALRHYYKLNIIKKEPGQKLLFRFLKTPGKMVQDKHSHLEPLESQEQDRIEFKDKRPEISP
The conditions noted are these: protein: recombinant; tags: N-terminal GST; dsDNA, one strand shown. In outline:
as §1

The target of assay [16] is T11, ELF5 (Homo sapiens, UniProt Q9UKW6-2 1-255).
T11 sequence: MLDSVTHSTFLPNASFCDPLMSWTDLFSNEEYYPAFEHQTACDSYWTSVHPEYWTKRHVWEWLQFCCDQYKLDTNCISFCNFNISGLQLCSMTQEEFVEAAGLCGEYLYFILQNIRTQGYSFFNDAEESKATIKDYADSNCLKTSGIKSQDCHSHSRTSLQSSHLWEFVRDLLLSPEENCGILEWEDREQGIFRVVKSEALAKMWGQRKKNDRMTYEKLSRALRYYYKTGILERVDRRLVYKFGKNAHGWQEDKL
Particulars: protein: recombinant; tags: N-terminal GST; dsDNA, one strand shown. A digest of the protocol:
as §1

For assay [17], the target named is T12, ETV3 (Homo sapiens, UniProt P41162-2 1-143).
T12 sequence: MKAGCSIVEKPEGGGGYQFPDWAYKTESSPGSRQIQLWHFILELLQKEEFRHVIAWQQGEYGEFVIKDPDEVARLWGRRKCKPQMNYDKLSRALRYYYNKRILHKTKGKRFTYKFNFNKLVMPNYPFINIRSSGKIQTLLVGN
The conditions noted are these: protein: recombinant; tags: N-terminal GST; dsDNA, one strand shown. In outline: as §1

In assay [18] the target is ETV6 (Homo sapiens, UniProt P41212 1-452). Particulars: protein: recombinant; tags: N-terminal GST; dsDNA, one strand shown. A digest of the protocol:
as §1

Sequence of ETV5 (P41161 whole entry): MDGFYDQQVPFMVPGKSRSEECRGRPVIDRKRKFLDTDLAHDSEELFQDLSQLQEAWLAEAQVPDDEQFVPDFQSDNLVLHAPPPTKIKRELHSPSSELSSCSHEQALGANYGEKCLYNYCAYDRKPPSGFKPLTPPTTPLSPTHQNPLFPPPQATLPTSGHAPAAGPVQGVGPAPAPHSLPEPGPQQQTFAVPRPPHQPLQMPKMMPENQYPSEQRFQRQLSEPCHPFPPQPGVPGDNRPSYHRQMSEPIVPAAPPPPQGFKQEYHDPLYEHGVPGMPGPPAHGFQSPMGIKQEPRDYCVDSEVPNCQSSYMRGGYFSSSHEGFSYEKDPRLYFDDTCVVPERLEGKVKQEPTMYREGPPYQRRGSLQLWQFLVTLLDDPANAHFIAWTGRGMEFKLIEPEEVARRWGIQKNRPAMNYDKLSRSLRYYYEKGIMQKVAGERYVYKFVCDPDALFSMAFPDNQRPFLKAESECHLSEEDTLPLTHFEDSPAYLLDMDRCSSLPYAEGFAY
Sequence of ETV6 (P41212 whole entry): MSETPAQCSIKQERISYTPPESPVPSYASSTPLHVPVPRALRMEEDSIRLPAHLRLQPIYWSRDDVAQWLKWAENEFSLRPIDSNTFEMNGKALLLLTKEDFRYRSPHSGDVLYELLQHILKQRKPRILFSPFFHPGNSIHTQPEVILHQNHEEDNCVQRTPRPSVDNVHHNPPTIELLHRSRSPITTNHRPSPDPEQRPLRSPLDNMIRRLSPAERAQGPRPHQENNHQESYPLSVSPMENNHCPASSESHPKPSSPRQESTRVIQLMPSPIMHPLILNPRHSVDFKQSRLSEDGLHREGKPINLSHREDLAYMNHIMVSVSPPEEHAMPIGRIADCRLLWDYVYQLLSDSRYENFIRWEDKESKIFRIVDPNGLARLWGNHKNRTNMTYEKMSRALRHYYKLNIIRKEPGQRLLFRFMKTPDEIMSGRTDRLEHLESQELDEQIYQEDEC
Sequence of ETV1 (P50549 whole entry): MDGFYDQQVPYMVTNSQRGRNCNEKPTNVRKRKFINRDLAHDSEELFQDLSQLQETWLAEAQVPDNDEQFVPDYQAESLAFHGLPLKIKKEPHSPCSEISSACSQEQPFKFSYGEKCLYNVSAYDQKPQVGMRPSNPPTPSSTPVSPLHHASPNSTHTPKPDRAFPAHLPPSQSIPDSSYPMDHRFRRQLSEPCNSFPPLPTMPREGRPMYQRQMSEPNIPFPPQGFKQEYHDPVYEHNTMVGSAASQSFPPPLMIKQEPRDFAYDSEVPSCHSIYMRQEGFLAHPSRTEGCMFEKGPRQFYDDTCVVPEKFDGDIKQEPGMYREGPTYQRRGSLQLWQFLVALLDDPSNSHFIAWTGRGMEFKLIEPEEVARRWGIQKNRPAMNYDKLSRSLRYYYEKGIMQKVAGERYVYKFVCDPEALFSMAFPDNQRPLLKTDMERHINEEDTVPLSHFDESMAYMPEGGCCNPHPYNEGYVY
Sequence of ELF4 (Q99607 whole entry): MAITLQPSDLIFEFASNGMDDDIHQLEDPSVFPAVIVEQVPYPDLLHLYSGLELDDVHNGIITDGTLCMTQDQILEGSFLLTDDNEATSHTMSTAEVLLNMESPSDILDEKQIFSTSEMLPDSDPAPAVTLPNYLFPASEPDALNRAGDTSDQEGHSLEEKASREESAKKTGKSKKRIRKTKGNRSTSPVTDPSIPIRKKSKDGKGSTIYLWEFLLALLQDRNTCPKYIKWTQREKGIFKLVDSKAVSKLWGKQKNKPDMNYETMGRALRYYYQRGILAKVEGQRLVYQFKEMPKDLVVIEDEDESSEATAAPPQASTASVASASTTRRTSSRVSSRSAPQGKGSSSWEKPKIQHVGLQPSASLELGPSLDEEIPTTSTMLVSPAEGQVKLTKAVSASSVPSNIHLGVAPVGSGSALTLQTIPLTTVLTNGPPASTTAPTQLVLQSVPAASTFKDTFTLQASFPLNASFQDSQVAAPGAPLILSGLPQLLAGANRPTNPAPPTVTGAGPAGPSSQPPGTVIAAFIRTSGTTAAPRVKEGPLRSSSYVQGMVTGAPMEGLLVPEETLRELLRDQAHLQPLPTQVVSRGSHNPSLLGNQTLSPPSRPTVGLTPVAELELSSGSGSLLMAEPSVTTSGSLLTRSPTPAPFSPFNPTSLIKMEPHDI
Sequence of HSF1 (Q00613 whole entry): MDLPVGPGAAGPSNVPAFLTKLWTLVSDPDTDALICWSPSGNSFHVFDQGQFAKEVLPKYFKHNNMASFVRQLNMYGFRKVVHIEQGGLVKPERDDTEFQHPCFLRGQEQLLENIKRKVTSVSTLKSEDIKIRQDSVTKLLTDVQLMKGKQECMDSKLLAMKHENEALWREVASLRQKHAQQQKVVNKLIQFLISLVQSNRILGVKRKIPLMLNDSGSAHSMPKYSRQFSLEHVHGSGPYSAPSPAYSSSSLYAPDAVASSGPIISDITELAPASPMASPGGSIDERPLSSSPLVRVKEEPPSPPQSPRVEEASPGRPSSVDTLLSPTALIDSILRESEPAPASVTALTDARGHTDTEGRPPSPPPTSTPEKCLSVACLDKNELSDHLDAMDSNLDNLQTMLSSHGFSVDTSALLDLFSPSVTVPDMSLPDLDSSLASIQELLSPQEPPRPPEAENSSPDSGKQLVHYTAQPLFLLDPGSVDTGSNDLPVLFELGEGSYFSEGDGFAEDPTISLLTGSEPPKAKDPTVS
Sequence of CRX (O43186 whole entry): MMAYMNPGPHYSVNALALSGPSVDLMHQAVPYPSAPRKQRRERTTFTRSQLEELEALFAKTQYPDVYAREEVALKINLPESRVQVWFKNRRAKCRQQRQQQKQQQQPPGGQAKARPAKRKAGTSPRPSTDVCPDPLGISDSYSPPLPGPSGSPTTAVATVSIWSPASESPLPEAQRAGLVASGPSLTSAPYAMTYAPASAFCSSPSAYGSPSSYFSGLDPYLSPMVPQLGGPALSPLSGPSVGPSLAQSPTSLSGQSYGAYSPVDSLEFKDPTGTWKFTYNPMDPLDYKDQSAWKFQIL

ACTCTC: the binding signal in assay [1] is 1.42 fold enrichment (6-mer frequency, TF over GST control); in assay [2], 1.42 fold enrichment (6-mer frequency, TF over GST control); in assay [3], 1.55 fold enrichment (6-mer frequency, TF over GST control); in assay [4], 1.47 fold enrichment (6-mer frequency, TF over GST control); in assay [5], 1.49 fold enrichment (6-mer frequency, TF over GST control); in assay [6], 1.55 fold enrichment (6-mer frequency, TF over GST control). For the same sequence, the binding signal was 1.39 fold enrichment (6-mer frequency, TF over GST control) in assay [7]; 1.88 fold enrichment (6-mer frequency, TF over GST control) in assay [8]; 1.31 fold enrichment (6-mer frequency, TF over GST control) in [9]; 1.53 fold enrichment (6-mer frequency, TF over GST control) in assay [10]; 1.42 fold enrichment (6-mer frequency, TF over GST control) in assay [11]; 1.49 fold enrichment (6-mer frequency, TF over GST control) in assay [12]. Also, the binding signal in assay [13] is 1.48 fold enrichment (6-mer frequency, TF over GST control); in [14], 1.45 fold enrichment (6-mer frequency, TF over GST control); in assay [15] it was 1.27 fold enrichment (6-mer frequency, TF over GST control); in [16] it was 1.37 fold enrichment (6-mer frequency, TF over GST control); in [17], 1.5 fold enrichment (6-mer frequency, TF over GST control); in assay [18] it was 1.33 fold enrichment (6-mer frequency, TF over GST control).

For the origin of these results see article PMC7862700, “An all-to-all approach to the identification of sequence-specific readers for epigenetic DNA modifications on cytosine”.
